A selection: hits, their analogues and other compounds. The true share with any hit is near 12%.
TDP1 inh: TDP1 (human) enzyme inhibition; recombinant TDP1, AlphaScreen DNA substrate cleavage; AID 485290; Q9NUW8; Potency, µM (series often up to 130 µM), hits mostly inhibitors; hit rate 0.28% among 350,000; note: nearly all actives have a fitted effect of over 40% in size
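Enzyme-compound mixtures sat 15 min at room temperature, followed by a 5 min reaction with 15 nM final substrate and 10 min with AlphaScreen beads. Recombinant human Tdp1 was used at 1 nM final.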
G9a block: G9a (human) methyltransferase inhibition; G9a H3K9 monomethylation, AlphaScreen, 2 h; Potency, µM (doses to about 102 µM), usual class: inhibitors; hit rate 8.8% among 350,000; AID 504332; note: nearly all actives have a fitted effect of over 75% in size
Target sequence (Q96KQ7 913-1193 limits assumed): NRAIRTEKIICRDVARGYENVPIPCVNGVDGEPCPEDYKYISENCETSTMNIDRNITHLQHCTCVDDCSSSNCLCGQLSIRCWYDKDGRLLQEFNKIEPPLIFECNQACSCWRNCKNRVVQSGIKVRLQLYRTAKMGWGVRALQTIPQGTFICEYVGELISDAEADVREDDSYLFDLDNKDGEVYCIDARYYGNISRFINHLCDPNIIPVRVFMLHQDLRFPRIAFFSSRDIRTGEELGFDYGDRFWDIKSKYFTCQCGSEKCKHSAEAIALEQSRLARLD
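Step 1: enzyme (final 20 nM) with compound, 15 min RT. Step 2: substrate peptide 500 nM and SAM 20 uM, 2 h RT. Step 3: anti-H3K9me1 antibody and AlphaScreen beads, 10 min, then plate read.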
Sfp PPTase inh: Sfp phosphopantetheinyl transferase inhibition | Q9F4F7 | Biochemical Sfp PPTase activity, qHTS | Potency, µM, most hits filed as inhibitors | hit rate 3.5% among 310,000;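 note: the enzyme is Sfp with the accession as filed and its product quenches rhodamine fluorescence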
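Buffer: 50 mM Hepes-Na pH 7.6, 10 mM MgCl2, 0.01% Nonidet P-40, 0.01% BSA. Enzyme 15 nM, pre-exposed to compound 15 min; substrates then added and fluorescence change tracked over 30 min.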
JMJD2A Tudor: JMJD2A Tudor domain (human) inhibition; O75164; AlphaScreen JMJD2A-Tudor / H3K4me3 peptide binding; Potency, µM (doses to about 114 µM), most hits filed as inhibitors; hit rate 4.4% among 390,000; AID 504339; note: nearly all actives have a fitted effect of over 50% in size
BAZ2B inh: BAZ2B (human) inhibition; Q9UIF8; AlphaScreen BAZ2B-H3K14Ac peptide displacement; Potency, µM (doses to about 114 µM), hits mostly inhibitors; hit rate 4.4% among 360,000; note: nearly all actives have a fitted effect of over 60% in size
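AlphaScreen luminescence quantifies BAZ2B engagement of H3K14Ac peptide; the protein and biotinylated peptide are both at 50 nM final, buffer PBS pH 7.4 with 0.01% Tween-20, all steps at room temperature.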
HP1b binding inh: blocks HP1-beta chromodomain binding to methylated histone tails; P83916; AlphaScreen HP1-beta / biotin-H3K9me3 peptide binding; Potency, µM (doses to about 114 µM), actives largely listed as inhibitors; hit rate 0.56% among 390,000; AID 540317; note: nearly all actives have a fitted effect of over 70% in size
Target sequence (P83916 whole entry, looked up): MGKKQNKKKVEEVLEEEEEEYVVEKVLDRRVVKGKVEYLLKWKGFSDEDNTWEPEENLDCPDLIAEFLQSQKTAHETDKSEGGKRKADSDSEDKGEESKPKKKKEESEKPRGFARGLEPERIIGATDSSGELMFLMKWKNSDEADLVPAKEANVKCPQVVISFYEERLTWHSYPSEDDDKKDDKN
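HP1-beta protein (50 nM final) preincubated 30 min at room temperature with biotinylated H3(1-18)K9me3 peptide (50 nM) in PBS pH 7.4, 0.01% Tween-20, then compound added for 30 min. AlphaScreen streptavidin donor/nickel chelate acceptor beads (10 ug/mL final), 30 min dark, luminescence read.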
Of the large screens only hits and unclear results are named; the others gave an inactive call. Calls come from the whole dose curve; as a rule, active = well fitted curve in the direction sought with a large enough effect; inconclusive = small, poorly fitted or top-dose-only effect, or another doubt; inactive = no such curve, though single readings can be large; an effect the other way counts as inactive or inconclusive.

Cc1cc(N2C(=O)C(O)=C(C(=O)c3ccco3)C2c2cccnc2)no1 (stereo not given)	none (no result: JMJD2A Tudor, HP1b binding inh)
COc1ccc(NS(=O)(=O)c2ccccc2)cc1NS(=O)(=O)c1ccccc1	none (no result: TDP1 inh, G9a block, Sfp PPTase inh, BAZ2B inh, HP1b binding inh)
CCNC(=O)CCSc1nnc(-c2ccc(O)cc2)o1	G9a block 12.6µM (no result: Sfp PPTase inh)
Cc1ccc(-c2csc(N(CCCN3CCOCC3)C(=O)c3ccco3)n2)cc1	G9a block inconclusive, Sfp PPTase inh inconclusive, BAZ2B inh inconclusive
CCCCn1c(N)c(N(CCOC)C(=O)c2ccc(-c3ccc(Cl)cc3)o2)c(=O)[nH]c1=O	G9a block 11µM, BAZ2B inh inconclusive (no result: Sfp PPTase inh)
COc1ccc(Nc2nc(N)c(C(=O)c3ccc(F)cc3)s2)cc1	G9a block inconclusive, Sfp PPTase inh inconclusive, JMJD2A Tudor inconclusive (no result: TDP1 inh)
Cn1cc(CCNC(=O)CC2C(=O)NCCN2Cc2cccc(Oc3ccccc3)c2)cn1 (stereo not given)	G9a block 35.5µM, JMJD2A Tudor inconclusive
CCc1ccc(NC(=O)C(CC)Sc2nc3cc4c(cc3c(=O)n2Cc2ccco2)OCO4)cc1 (stereo not given)	Sfp PPTase inh 45µM
O=C(c1ccco1)N1CCN(Cc2cc(=O)oc3cc(O)ccc23)CC1	G9a block 22µM (no result: Sfp PPTase inh)
c1ccc(-c2c3ccccc3nc3[nH]c4ccccc4c23)cc1	G9a block 89.1µM
Cc1ccc(NC(=S)N(CCCN2CCCC2)Cc2cccn2Cc2ccc(Cl)cc2)cc1C	JMJD2A Tudor 50µM
CSc1ncc(Cl)c(C(=O)Nc2nnc(SC/C=C/c3ccccc3)s2)n1	G9a block inconclusive
COc1cc(OC)c2c(=O)cc(-c3ccccc3)oc2c1	none
CCC(=O)Nc1nc(C)c(-c2csc(Nc3ccccn3)n2)s1	G9a block 40µM, Sfp PPTase inh inconclusive, JMJD2A Tudor inconclusive, BAZ2B inh 40µM
CCN1CCC[C@H]1CNC(=O)c1c(OC)ccc(Br)c1OC	none
COc1ccc(N2CCN(c3nc4c(C)cccn4c(=O)c3/C=C(\C#N)C(N)=O)CC2)cc1	G9a block 31.6µM, JMJD2A Tudor inconclusive, BAZ2B inh 35.5µM (no result: TDP1 inh)
Oc1c(N=Nc2ccccc2)sc2ccccc12	JMJD2A Tudor inconclusive, BAZ2B inh 2µM (no result: G9a block)
c1ccc(SCCN2CCN(c3ccccc3)CC2)cc1	none (no result: TDP1 inh)
CCCNS(=O)(=O)c1ccc(NC(=O)c2ccccn2)cc1	JMJD2A Tudor 20µM
COc1cccc(-c2nnc(SCC(=O)N(C)c3ccccc3)o2)c1	none (no result: Sfp PPTase inh)
CCC(O)CC(C(=O)NNc1ccccc1)C(=O)NNc1ccccc1 (stereo not given)	G9a block 7.9µM, HP1b binding inh inconclusive
CC(C)(C)NC(=O)CN(CCN1CCOCC1)C(=O)CNS(=O)(=O)c1ccccc1	none
O=C(NCCNC1CCN(Cc2ccccc2)CC1)c1cccs1	G9a block 1.78µM, Sfp PPTase inh inconclusive, BAZ2B inh inconclusive (no result: JMJD2A Tudor, HP1b binding inh)
Cc1c(/C=C/C(=O)c2cccs2)cnn1C	JMJD2A Tudor 28µM, HP1b binding inh inconclusive
COc1ccc(N2CCN(C(=O)C3CCCN(S(=O)(=O)c4ccc(F)cc4)C3)CC2)cc1 (stereo not given)	BAZ2B inh 40µM (no result: G9a block)
O=C(CSc1ncn[nH]1)N1N=C2/C(=C/c3ccco3)CCCC2C1c1ccco1 (stereo not given)	G9a block 50µM, JMJD2A Tudor 56µM, BAZ2B inh inconclusive
CN[C@@H]1[C@H](O[C@@H]2O[C@H](CO)[C@@H](N)[C@H](O)[C@@H]2O)O[C@H]2C[C@@H](N)[C@@H](O[C@H]3[C@@H](O)[C@H](O)[C@H](N)C[C@@H]3N)O[C@H]2[C@H]1O	none (no result: JMJD2A Tudor, BAZ2B inh, HP1b binding inh)
Oc1ccc(Br)cc1-c1cc(-c2ccccc2Cl)[nH]n1	none
CCN(c1ccc(NC(=O)c2ccc(N3CCCC3=O)cc2)cc1)C(C)C	G9a block 3.5µM (no result: Sfp PPTase inh)
O=C(Nc1ccccc1N1CCCC1)c1ccccc1Cl	G9a block 40µM, BAZ2B inh inconclusive
Cc1ccc2c(c1)C(=O)C(=O)N2CC1COc2ccccc2O1 (stereo not given)	G9a block 50µM, JMJD2A Tudor inconclusive, BAZ2B inh inconclusive, HP1b binding inh inconclusive (no result: TDP1 inh)
COc1cccc(OC)c1C(=O)NC(=S)NNC(=O)[C@H]1C[C@@H]1c1ccccc1	G9a block inconclusive
O=C(CC1S/C(=N/N=C/c2c[nH]c3ccccc23)NC1=O)Nc1ccccc1 (stereo not given)	none
CCOC(=O)C1OC1C(=O)NC(CC(C)C)C(=O)NCCC(C)C (stereo not given)	none (no result: JMJD2A Tudor, BAZ2B inh, HP1b binding inh)
O=C(CCn1c(=S)oc2ccccc21)NCCC1=CCCCC1	none (no result: TDP1 inh, G9a block)
Cn1c(SCC(=O)N/N=C/C=C/c2ccco2)nc2ccccc21	TDP1 inh inconclusive, G9a block 7.1µM, JMJD2A Tudor inconclusive, BAZ2B inh 45µM
COc1ccc(-n2cc(CNCC3CCOCC3)c(-c3cccc(F)c3)n2)cc1	none
O=C(NCc1cccnc1)c1ccc(NS(=O)(=O)c2ccccc2)cc1	TDP1 inh 3.5µM
O=C(CN1C(=O)COc2ccc(Cl)cc21)Nc1nccs1	none (no result: Sfp PPTase inh)
CCOc1ccc(C(=O)NCC(=O)NNC(=O)CN(C)S(=O)(=O)c2ccc(Cl)cc2)cc1	none (no result: Sfp PPTase inh)
COc1ccc(Cl)cc1NC(=S)N(CCCN1CCOCC1)Cc1cn(C)c2ccccc12	G9a block 10µM, Sfp PPTase inh 13µM, JMJD2A Tudor inconclusive, BAZ2B inh inconclusive, HP1b binding inh inconclusive
COC(=O)CC1C(=O)NCCN1C(=O)CSc1nc2ccccc2s1 (stereo not given)	G9a block 7.08µM, Sfp PPTase inh 70.8µM (no result: BAZ2B inh)
COc1ccc(N2CCN(C(=O)c3cccc(Cn4cc(Cl)cn4)c3)CC2)cc1	G9a block 18µM, JMJD2A Tudor inconclusive, BAZ2B inh inconclusive
CC(C)(C)c1ccc(NC(=O)N2CCCN(c3c(Cl)cncc3Cl)CC2)cc1	none
CCCCCN1C=CC=C/C1=C\C=C(C#N)C#N	G9a block inconclusive, BAZ2B inh inconclusive
COCCNC(=O)CN(Cc1ccccc1)S(=O)(=O)c1ccc2nc(C)sc2c1	none (no result: TDP1 inh)
Cc1ccccc1NC(=S)NNc1ncc(C(F)(F)F)cc1Cl	G9a block inconclusive
CC(C)NC(=O)/C(C#N)=C/c1ccc(N(C)C)o1	G9a block 50.1µM
O=[N+]([O-])c1cccnc1N1CCOCC1	none (no result: G9a block)
CCN(CC)S(=O)(=O)c1ccc(OC)c(NC(=O)/C=C/c2ccco2)c1	Sfp PPTase inh 25µM, BAZ2B inh 71µM, HP1b binding inh inconclusive (no result: TDP1 inh, G9a block)
CCN(CC)S(=O)(=O)c1ccc(NN)nc1	Sfp PPTase inh 13µM, JMJD2A Tudor 20µM (no result: BAZ2B inh)
Cc1cc(C(=O)CSc2n[nH]c(N)n2)c(C)n1C1CC1	none (no result: G9a block)
CCCC(c1nnnn1Cc1ccc(OC)cc1)N1CCC(C(N)=O)CC1 (stereo not given)	G9a block 71µM, BAZ2B inh inconclusive
Cc1ncc(C(=O)O)c(C(=O)O)c1N	BAZ2B inh inconclusive

Assay outcomes deposited in PubChem BioAssay by National Center for Advancing Translational Sciences (NCATS).
